{"source": "PubChem BioAssay (EPA / NIEHS)", "note": "Active and inactive are the calls of the source. Rule for the calls: active = hit-call score of the fitted dose curve at least 0.9, where 1 is the maximum; inactive = score below 0.9."}
{"read-out": "ABC Transporter (ABCB1), ABCB1 (gene 5243)", "test": "LTEA_HepaRG_ABCB1: Life Technologies and Expression Analysis (LTEA) Assay for ABC Transporter (ABCB1) using HepaRG (AID 2283460)", "settings": "mRNA level, 48 h; actives raise or lower the signal", "outline": "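ABCB1 transcript level measured by TaqMan qRT-PCR against three housekeeping genes after 48 h chemical exposure of differentiated HepaRG cells. Top concentration 100 uM, half-log steps, eight points, 0.5% DMSO vehicle; bidirectional fit relative to DMSO.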"}
{"molecule": "CC1=C2C[C@H]3[C@@H](CC=C4C[C@@H](O)CC[C@@]43C)[C@@H]2CC[C@]12O[C@@H]1C[C@H](C)CN[C@H]1[C@H]2C", "outcome": "inactive"}
{"molecule": "CC#Cc1cc(C)nc(Nc2ccccc2)n1", "outcome": "inactive"}
{"molecule": "CCC(C)(c1ccc(O)cc1)c1ccc(O)cc1", "outcome": "inactive"}
{"molecule": "Cc1ccccc1CO[C@@H]1C[C@@]2(C(C)C)CC[C@]1(C)O2", "AC50": "50 µM (active)"}
{"molecule": "CCC(=O)O[C@H]1CC[C@H]2[C@@H]3CCC4=CC(=O)CC[C@]4(C)[C@H]3CC[C@]12C", "outcome": "inactive"}
{"molecule": "Oc1ccc(Cl)cc1Cl", "outcome": "inactive"}
{"molecule": "CCCCCCCCCc1ccc(O)cc1", "outcome": "inactive"}
{"molecule": "ClC(Cl)=C(c1ccc(Cl)cc1)c1ccc(Cl)cc1", "AC50": "23.2 µM (active)"}
{"molecule": "O=S(=O)(O)C(F)(F)C(F)(F)C(F)(F)C(F)(F)C(F)(F)C(F)(F)F", "outcome": "inactive"}
{"molecule": "Cc1cc(O)ccc1Cl", "outcome": "inactive"}
{"molecule": "O=C(O)C(F)(F)C(F)(F)C(F)(F)C(F)(F)C(F)(F)C(F)(F)C(F)(F)C(F)(F)F", "AC50": "75.3 µM (active)"}
{"molecule": "COS(=O)(=O)OC", "outcome": "inactive"}
{"molecule": "N#Cc1ccc(N(CC(N)=O)CC(F)(F)F)cc1C(F)(F)F", "AC50": "9.92 µM (active)"}
{"molecule": "CCC(C)(CC)c1cc(NC(=O)c2c(OC)cccc2OC)on1", "AC50": "1.15 µM (active)"}
{"molecule": "O=C(N[C@H]1CN2CCC1CC2)c1cc2ccoc2cn1", "outcome": "inactive"}
{"molecule": "C1CC2OC2CC1C1CO1", "note": "(centres undefined)", "outcome": "inactive"}
{"molecule": "O=S(=O)(O)C(F)(F)C(F)(F)C(F)(F)C(F)(F)F", "outcome": "inactive"}
{"molecule": "O=NN(c1ccccc1)c1ccccc1", "outcome": "inactive"}
{"molecule": "NS(=O)(=O)C(F)(F)C(F)(F)C(F)(F)C(F)(F)C(F)(F)C(F)(F)C(F)(F)C(F)(F)F", "AC50": "9.25 µM (active)"}
